TGFb SMAD3 inh: qHTS for Inhibitors of TGF-b | HepG2 CAGA-GFP TGF-b/SMAD3 reporter, GFP fluorescence, 18 h; TGF-beta stimulated, 500 pg/mL final | Potency, µM (top dose mostly 46.1 µM), inactives show at the highest dose activity, negative = inhibition, hits mostly inhibitors | actives 1.2% (n = 410,000) | AID 588855, 2011; further: potency means the concentration at half of the fitted maximal effect; on the % scale 0 is the no-effect control and ±100 the full control effect; nearly all actives have a fitted effect of over 65% in size
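Per well, imaged GFP fluorescence of HEPG2 CAGA-GFP cells gives the signal; cells get compound, then TGF-beta (500 pg/mL final), 18 h at 37 degrees C; %Activity versus -TGF-beta and +DMSO controls.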
HepG2 viability: qHTS for Inhibitors of TGF-b: Cytotox Counterscreen | HepG2 CAGA-GFP viability, ATP luminescence, 18 h | Potency, µM (titrated, usually from 46.1 µM), for inactives: top-dose activity change, negative = cytotoxicity, most hits filed as cytotoxic | actives 0.76% (n = 410,000); further: potency means the concentration at half of the fitted maximal effect
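CellTiter-Glo luminescence gave cytotoxicity after 18 hours at 37 degrees C. The cells were HepG2 CAGA-GFP in 1% FBS DMEM, stimulated with 500 pg/mL TGF-beta after compound addition. %Activity was normalised to no-cell wells (complete cell-killing) and DMSO (no toxicity), and curves were fitted and classified.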
DT40 TDP1 CPT: qHTS for Inhibitors of human tyrosyl-DNA phosphodiesterase 1 (TDP1): qHTS in cells in presence of CPT; chicken DT40 Tdp1-/-;hTDP1 cells + 20 nM CPT, ATP luminescence, 48 h; Potency, µM (doses to about 46.2 µM), without a hit: top-dose activity change, negative = growth inhibition, usual class: inhibitors; actives 12% (n = 420,000); further: potency means the concentration at half of the fitted maximal effect; on the % scale 0 is the no-effect control and ±100 the full control effect; nearly all actives have a fitted effect of over 55% in size
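Cell growth measured by CellTiter-Glo luminescence after a minimum 48 h, 37 C compound exposure with 20 nM CPT in Tdp1-knockout DT40 cells stably expressing hTDP1, seeded 400/well; qHTS titration format.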
IL1B secr inh: qHTS for Inhibitors of Inflammasome Signaling: IL-1-beta AlphaLISA Primary Screen. THP-1 LPS/ATP IL-1B secretion, AlphaLISA, 16 h; hits give low values. activity change, % at 57.5 µM. actives 4.7% (n = 360,000). AID 743279, 2014; in the data active means activity change below about -50%; inconclusive means mostly about -30% to -49%; further: on the % scale 0 is the no-effect control and ±100 the full control effect
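THP-1 cells pretreated 1 hr with compounds (up to 57.5 uM final), then stimulated with LPS (250 ng/mL final) plus ATP (1.25 mM final); secreted IL-1B measured by AlphaLISA after 16 hr, decreased signal indicating inhibition.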
TDP1 cell noCPT: qHTS for Inhibitors of human tyrosyl-DNA phosphodiesterase 1 (TDP1): qHTS in cells in absence of CPT. actives 15% (n = 420,000). AID 686978, 2013. Potency, µM (series often up to 46.2 µM), for the others: top-dose activity change, negative = growth inhibition, most hits filed as inhibitors. DT40 Tdp1-/- hTDP1 cells, no CPT, ATP luminescence, 48 h; further: potency means the concentration at half of the fitted maximal effect; on the % scale 0 is the no-effect control and ±100 the full control effect; nearly all actives have a fitted effect of over 55% in size
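Growth of hTDP1-complemented DT40 Tdp1-knockout cells is measured by ATP luminescence after at least 48 hr compound exposure at 37 °C, with DMSO substituting for the 20 nM CPT used in the parallel screen.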
ASM inhibitor: Inhibitors of Secretory Acid Sphingomyelinase (S-ASM): qHTS. Sphingomyelin phosphodiesterase (Homo sapiens), P17405. placental ASM, HMU-PC fluorogenic substrate, 60 min. Potency, µM (series often up to 57.5 µM), for the others: at the highest dose activity change, negative = inhibition, hits mostly inhibitors. actives 0.006% (n = 340,000); further: potency means the concentration at half of the fitted maximal effect
Target sequence (P17405 47-631 limits assumed): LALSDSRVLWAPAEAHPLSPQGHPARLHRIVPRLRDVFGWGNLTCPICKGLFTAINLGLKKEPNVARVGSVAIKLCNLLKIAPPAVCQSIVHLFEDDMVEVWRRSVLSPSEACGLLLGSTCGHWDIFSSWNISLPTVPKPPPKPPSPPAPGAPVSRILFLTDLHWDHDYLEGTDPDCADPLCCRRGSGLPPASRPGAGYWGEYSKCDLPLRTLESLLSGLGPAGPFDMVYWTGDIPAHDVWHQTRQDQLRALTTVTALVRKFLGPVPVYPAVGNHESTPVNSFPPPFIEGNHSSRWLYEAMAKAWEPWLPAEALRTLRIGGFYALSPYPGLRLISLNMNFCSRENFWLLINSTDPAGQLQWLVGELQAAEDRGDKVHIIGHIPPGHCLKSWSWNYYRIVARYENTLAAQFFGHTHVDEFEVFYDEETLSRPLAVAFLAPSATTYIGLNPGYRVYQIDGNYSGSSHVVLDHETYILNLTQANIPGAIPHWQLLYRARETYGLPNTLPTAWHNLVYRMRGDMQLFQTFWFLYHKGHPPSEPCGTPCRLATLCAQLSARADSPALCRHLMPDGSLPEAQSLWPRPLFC
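Human placenta-derived ASM enzyme was preincubated with compound for 10 minutes at room temperature, then given fluorogenic substrate HMU-PC0 (9 uM final) for 60 minutes at 37 °C; a pH 10 stop preceded fluorescence reading at Ex 386/Em 447 nm.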
Active calls of the source: *; ? = inconclusive; . = no result shown. Compounds with a hit are over-represented: about 19% of the library has one in this group of screens. Unless noted, the call rests on the fitted dose curve; in most records, active means well fitted curve in the direction sought with a large enough effect; inconclusive means small, poorly fitted or top-dose-only effect, or another doubt; inactive means no such curve, though single readings can be large; an effect the other way counts as inactive or inconclusive.

SMILES	TGFb SMAD3 inh	HepG2 viability	DT40 TDP1 CPT	IL1B secr inh	TDP1 cell noCPT	ASM inhibitor
COc1cc2c(cc1OC)[C@@H]1C(=O)c3ccc4oc(C(C)C)cc4c3OC1CO2 (stereo partly specified)	.	.	0.65µM*	.	0.29µM*	.
CN(Cc1cccc(-c2cccnc2)c1)C(=O)Oc1ccc([N+](=O)[O-])cc1	.	.	18µM*	-25	?	.
CCOC(=O)c1ccc(N2CCN(c3ccccc3F)CC2)c(NC(=O)Nc2ccc(Cl)c(Cl)c2)c1	-5%	-25%	1.3µM*	.	1.3µM*	.
COC(=O)C1=C(c2ccc(OC)c(OC)c2)C[C@@H]2CC[C@H]1N2C(=O)NCc1ccc(F)cc1	-1%	-1%	-28%	15	-28%	-1%
Cc1ccc(Cl)cc1N1CCN(C(=O)c2cn(CC(C)C)c(=O)c3c2c2ccccc2n3C)CC1	0%	1%	6.5µM*	.	4.6µM*	.
COc1cccc(NC2=NCCCS2)c1	-7%	-34%	12%	-2	21%	3%
CN(C)C(=O)Oc1ccc([N+](=O)[O-])cc1	-4%	5%	11%	11	13%	-1%
FC(F)(F)c1cccc(C2=CCN(CCc3ccc4ccccc4c3)CC2)c1	.	.	-18%	.	-48%	.
CCCN(CCC)c1c([N+](=O)[O-])cc(C(F)(F)F)cc1[N+](=O)[O-]	.	.	-6%	.	0%	.
CCCCn1c(=O)c(C(=O)Nc2cnccn2)c(O)c2ccccc21	2%	-23%	2.9µM*	0	5.2µM*	1%
COC(=O)C1=C(c2ccc3ccccc3c2)C[C@@H]2CC[C@H]1N2C(=O)NCc1ccc(F)cc1	?	6%	?	-7	16µM*	-3%
CCCC/C(=N/O)c1c(C)[nH]c2ccccc12	-4%	0%	-12%	-4	1%	0%
NCCc1c[nH]c2ccc(OCc3ccccc3)cc12	-12%	-9%	18%	.	-29%	11%
CCOC(=O)c1c(C=O)c2ccccc2n1Cc1ccccc1F	-16%	-5%	-12%	8	?	-2%
Cc1ccc(NP(=O)(Oc2ccccc2F)Oc2ccccc2F)cc1C	?	-76%	?	-84*	?	-11%
COC(=O)C1=C(c2ccc(-c3ccccc3)c(F)c2)C[C@@H]2CC[C@H]1N2C(=O)NCCc1ccccc1	?	-22%	?	-10	16µM*	-15%
CN1C[C@@H](NS(=O)(=O)N(C)C)C[C@@H]2c3cccc4c3c(cn4C)C[C@H]21	.	.	-30%	.	?	.

Source: PubChem BioAssay
